The values that follow come from PubChem BioAssay (NCI).

SMILES strings stand for the structures. This is part of a sample that, as a whole, favours compounds with a hit. Of some 83,000 tested, about 20% had one in any assay.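 Activity criterion: percent growth below 10, measured after cells in 96-well plates were exposed to a single compound concentration for 48 hours.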 Activity calls are given as the source filed them.

The subject of the assay is HL-60(TB) leukemia. The assay can be described thus: NCI-60 one-dose screen, 48 h (100 = growth as untreated, 0 = no growth, -100 = all killed). As to conditions: 10 µM unless noted.
Take `CCOP(=O)(OCC)OC[C@]12CCC(C)(C)CC1C1=CC[C@@H]3[C@@]4(C)CCCNC(C)(C)[C@@H]4CC[C@@]3(C)[C@]1(C)CC2` (some centres not stated): the growth was 34.7% (inactive).
Consider `Oc1ccccc1-c1nnc(SCc2ccc(O)c3ncccc23)n1-c1ccccc1`, for which the growth was 4.52% (active).
With `COc1cc(-c2nc(SCc3ccc(C)cc3)[nH]c(=O)c2C#N)ccc1OCc1ccccc1` the figure was 137% (inactive).
On to `CC(C)(C)Nc1nc2c(OCCc3ccccc3)cccn2c1-c1ccc(Cl)cc1`, for which the growth is -27.8% (active).
With `O=[N+]([O-])c1cc(/C=N/Nc2nc(N/N=C/c3ccc(Cl)c([N+](=O)[O-])c3)nc(N3CCCCC3)n2)ccc1Cl` the figure was 41.9% (inactive).
For the compound `CC1=C2C(=C[C@@](C)(COS(N)(=O)=O)[C@@H]2O)C(=O)[C@](C)(O)C12CC2`, the growth was 61.4% (inactive).
With `COc1cc(-c2nn(C(C)(C)C)cc2-c2ccnc(NCCCNS(=O)(=O)c3cccc(F)c3)n2)ccc1Cl` the figure was 81.9% (inactive); with `CN1CCN(Cc2ccc(NC(=O)c3cncc(C#Cc4cnc5ccc(OCCCS(C)(=O)=O)nn45)c3)cc2C(F)(F)F)CC1`, -6.31% (active); with `C#CCOc1ccc(C(Nc2ccc(OC)cc2)c2nnnn2C2CCCCC2)cc1` (configuration not stated), 84.7% (inactive).
With `Cc1ccc(NC(=O)CNc2cc(C(N)=O)cc(F)c2C)c(Cl)c1` the figure was 133% (inactive); with `Cc1ccc2sc3c(c2c1)OC(N)=C(C#N)C3c1cccc(F)c1` (configuration not stated), -0.493% (active).
With `CCOC(=O)c1c(N)c(C#N)cn1-c1cc(OC)c(OC)c(OC)c1` the figure was 96.1% (inactive); with `COc1cc(-c2nc(-c3ccccc3)[nH]c2-c2ccnc(NCCCNS(=O)(=O)c3cccc(F)c3)n2)ccc1Cl`, 55.1% (inactive).
As to `COc1cc(-c2ccc3ncnc(NCc4ccccc4)c3c2)cnc1OC`, the growth is 66% (inactive).
Regarding `Clc1ccc2c(NCCCN3CCOCC3)c3oc4ccccc4c3nc2c1`, the growth is 37.9% (inactive).
With `CC(=O)Oc1ccccc1C(=O)Nc1ccc(C(=O)/C=C/c2ccncc2)cc1` the figure was 7.33% (active).
The value for `O=C(NCCN1CCCC1)c1ccc(-c2nc3ccc4[nH]ncc4c3c3c2CCCC3)cc1` was -49.8% (active).
With `O=C(CSc1nnc(-c2ccc3nc(-c4ccccc4)[nH]c3c2)o1)Nc1ccc(C(=O)/C=C/c2ccccc2)cc1` the figure was 109% (inactive); with `O=C(Nc1cc(F)cc2cccnc12)c1cnc(N2CCOCC2)cn1`, 36.9% (inactive).
For the compound `Cc1cc2nc(C(Cl)Cl)nc(-c3ccc(S(=O)(=O)N(C)C)cc3)n2n1`, the growth was 0.868% (active).
With `CN1CCN(Cc2ccc(NC(=O)c3cncc(C#Cc4cnc(N)nc4)c3)cc2C(F)(F)F)CC1` the figure was 19.4% (inactive); with `O=C(CCCCCCNC(=O)C(O)(O)C(F)(F)F)Nc1ncc(-c2ccc(Br)cc2)s1`, 6.28% (active).
The value for `CCc1ccc(NC(=O)N[C@@H](Cc2cccc(C)c2)C(=O)N[C@@H]2C(=O)N3CCC[C@H]3C(=O)N3CCCC[C@H]3C(=O)N[C@@H](CO)C(=O)N3C[C@H](C)C[C@H]3C(=O)O[C@H]2C)c(F)c1` was 15.8% (inactive); that for `CCCCCCNC(=O)Oc1ccc(/C(=C(/C)c2ccc(OC)cc2)c2ccc(OCCN3CCCCCC3)cc2)cc1` was -0.81% (active).
`COc1ccc(-c2oc3cc(O)cc(O)c3c(=O)c2OC)cc1O`: the growth is -6.5% (active).
With `COc1cc(OC)c(S(N)(=O)=O)cc1C(=O)/C=C/c1ccc(C)cc1` the figure was 6.73% (active); with `O=C1c2ccccc2C23C(=C(c4cncnc4)c4ccccc42)CCCN13` (configuration not stated), 112% (inactive).
